Assay results published in PubChem BioAssay (EPA / NIEHS).
Inconclusive results are not listed. Calls of active or inactive are those of the source. How the source made its calls: active means hit-call score of the fitted dose curve at least 0.9, where 1 is the maximum; inconclusive means response in the unintended direction; inactive means score below 0.9.

target: Estrogen receptor (Homo sapiens) (UniProt P03372); experiment: OT_ER_ERaERa_1440: Odyssey Thera (OT) 24-hour HEK293T Protein-Complementation Assay for Estrogen Receptor-alpha/-alpha Homodimer (AID 2283349);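 further: hits raise fluorescence above DMSO for agonists and antagonists alike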
In short: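 Stably transfected HEK293T; ERα LBD homodimer PCA. 24 h dosing, fluorescence intensity read, gain-of-signal vs DMSO.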

Sequence of Estrogen receptor (Homo sapiens) (P03372 whole entry, looked up, the tested form may be a part): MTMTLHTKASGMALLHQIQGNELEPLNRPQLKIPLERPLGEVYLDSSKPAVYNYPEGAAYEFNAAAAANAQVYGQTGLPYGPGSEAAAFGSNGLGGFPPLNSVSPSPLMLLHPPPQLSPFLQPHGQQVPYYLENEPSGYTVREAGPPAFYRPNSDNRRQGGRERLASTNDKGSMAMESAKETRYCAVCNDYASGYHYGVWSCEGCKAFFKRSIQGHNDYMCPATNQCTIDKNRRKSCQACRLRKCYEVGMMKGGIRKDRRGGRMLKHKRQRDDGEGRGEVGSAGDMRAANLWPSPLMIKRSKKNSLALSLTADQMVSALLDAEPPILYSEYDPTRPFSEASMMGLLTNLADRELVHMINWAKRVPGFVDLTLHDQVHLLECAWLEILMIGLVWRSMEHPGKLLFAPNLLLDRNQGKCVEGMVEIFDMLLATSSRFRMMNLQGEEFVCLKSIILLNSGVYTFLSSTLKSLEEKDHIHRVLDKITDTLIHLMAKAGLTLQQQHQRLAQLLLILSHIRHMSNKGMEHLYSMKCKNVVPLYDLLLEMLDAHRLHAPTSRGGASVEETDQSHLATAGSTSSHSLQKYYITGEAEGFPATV

outcome, inactive:
CCCCC(CC)CCC(CC(C)C)OS(=O)(=O)O (stereo unspecified), CCCCCCCOC(=O)CCC, C=CC(=O)NC(C)(C)CS(=O)(=O)O, NC(=O)N=NC(N)=O, CCCCC/C=C\CCC=O, CC(C)c1ccc2cc(C(C)C)ccc2c1, CC(CC=O)CCCC(C)(C)O (stereo unspecified), c1c[nH]cn1, CO[Si](OC)(OC)c1ccccc1, CCO[Si](C)(OCC)OCC, CC(C)=CCC[C@H](C)CCO, CCCCCc1ccc(Cl)cc1, Cc1ccc(C(C)(C)C)cc1, CCOC(=O)Cc1cccc2ccccc12, CCCCCCC1(C)CCC(=O)O1 (stereo unspecified), CNC(=S)NN, CCCCCCCC/C=C\CCCCCCCC(=O)OCCO, CC1=NN(c2cc(S(=O)(=O)O)ccc2Cl)C(=O)C1N=Nc1ccccc1 (stereo unspecified), CCCc1ccc(OC)cc1, CC(C)(C)c1ccc(N)cc1, C=C[Si](C)(C)O[Si](C)(C)C=C, Cc1cc(C)c(C(=O)O)c(C)c1, Cc1cc(C)c(C)cc1C, CC1=CC[C@H]2C[C@@H]1C2(C)C, CC(C)(C)c1ccc(-c2ccc(C(C)(C)C)cc2)cc1, C1CN(SSN2CCOCC2)CCO1, C=C1C2CCC(C2)C1(C)C (stereo unspecified), O=C(c1ccccc1)C1CCC1, O=C(C=Cc1ccccc1)OCc1ccccc1, CC=C1CC2C=CC1C2 (stereo unspecified), Cn1c([N+](=O)[O-])cnc1COC(N)=O, O=C1CCCC1

AC50, active:
CC(C)(C)c1ccc(OC(=O)c2ccccc2O)cc1 14.5 µM, Cc1ccc(C(C)c2ccc(C)c(C)c2)cc1C 84.6 µM

target: Estrogen receptor (Homo sapiens) (UniProt P03372); experiment: OT_ER_ERaERa_0480: Odyssey Thera (OT) 8-hour HEK293T Protein-Complementation Assay for Estrogen Receptor-alpha/-alpha Homodimer (AID 2283351);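 further: rise in fluorescence from reassembled reporter fragments on ERα LBD homodimer in nucleus or whole cell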
In short: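 Measures ERα LBD (aa 310-547) homodimer complementation in stably transfected HEK293T at 8 h post-dose, with fluorescence intensity quantified on a laser scanning cytometer relative to DMSO controls.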

outcome, inactive:
CCCCC(CC)CCC(CC(C)C)OS(=O)(=O)O (stereo unspecified), CCCCCCCOC(=O)CCC, C=CC(=O)NC(C)(C)CS(=O)(=O)O, NC(=O)N=NC(N)=O, CCCCC/C=C\CCC=O, CC(C)c1ccc2cc(C(C)C)ccc2c1, CC(CC=O)CCCC(C)(C)O (stereo unspecified), c1c[nH]cn1, CO[Si](OC)(OC)c1ccccc1, CCO[Si](C)(OCC)OCC, CC(C)=CCC[C@H](C)CCO, CCCCCc1ccc(Cl)cc1, Cc1ccc(C(C)(C)C)cc1, CC(C)(C)c1ccc(OC(=O)c2ccccc2O)cc1, CCOC(=O)Cc1cccc2ccccc12, CCCCCCC1(C)CCC(=O)O1 (stereo unspecified), CNC(=S)NN, CCCCCCCC/C=C\CCCCCCCC(=O)OCCO, CC1=NN(c2cc(S(=O)(=O)O)ccc2Cl)C(=O)C1N=Nc1ccccc1 (stereo unspecified), CCCc1ccc(OC)cc1, CC(C)(C)c1ccc(N)cc1, C=C[Si](C)(C)O[Si](C)(C)C=C, Cc1cc(C)c(C(=O)O)c(C)c1, Cc1cc(C)c(C)cc1C, CC1=CC[C@H]2C[C@@H]1C2(C)C, CC(C)(C)c1ccc(-c2ccc(C(C)(C)C)cc2)cc1, C1CN(SSN2CCOCC2)CCO1, C=C1C2CCC(C2)C1(C)C (stereo unspecified), O=C(c1ccccc1)C1CCC1, O=C(C=Cc1ccccc1)OCc1ccccc1, CC=C1CC2C=CC1C2 (stereo unspecified), Cn1c([N+](=O)[O-])cnc1COC(N)=O, O=C1CCCC1

AC50, active:
Cc1ccc(C(C)c2ccc(C)c(C)c2)cc1C 70.3 µM

target: Estrogen receptor (Homo sapiens) + Estrogen receptor beta (Homo sapiens) (UniProt P03372+Q92731); experiment: OT_ER_ERaERb_0480: Odyssey Thera (OT) 8-hour HEK293T Protein-Complementation Assay for Estrogen Receptor-alpha/-beta Heterodimer (AID 2283352)
In short: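 Fluorescence intensity readout from a protein-fragment complementation reporter in HEK293T; ER-alpha/ER-beta LBD heterodimer. Dosing 8 h. Gain-of-signal fit relative to DMSO negative control; laser scanning cytometry of whole-well cell population.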

Sequence of Estrogen receptor (Homo sapiens) + Estrogen receptor beta (Homo sapiens) (P03372 whole entry, looked up, the tested form may be a part): as above
Sequence of Estrogen receptor (Homo sapiens) + Estrogen receptor beta (Homo sapiens) (Q92731 whole entry, looked up, the tested form may be a part): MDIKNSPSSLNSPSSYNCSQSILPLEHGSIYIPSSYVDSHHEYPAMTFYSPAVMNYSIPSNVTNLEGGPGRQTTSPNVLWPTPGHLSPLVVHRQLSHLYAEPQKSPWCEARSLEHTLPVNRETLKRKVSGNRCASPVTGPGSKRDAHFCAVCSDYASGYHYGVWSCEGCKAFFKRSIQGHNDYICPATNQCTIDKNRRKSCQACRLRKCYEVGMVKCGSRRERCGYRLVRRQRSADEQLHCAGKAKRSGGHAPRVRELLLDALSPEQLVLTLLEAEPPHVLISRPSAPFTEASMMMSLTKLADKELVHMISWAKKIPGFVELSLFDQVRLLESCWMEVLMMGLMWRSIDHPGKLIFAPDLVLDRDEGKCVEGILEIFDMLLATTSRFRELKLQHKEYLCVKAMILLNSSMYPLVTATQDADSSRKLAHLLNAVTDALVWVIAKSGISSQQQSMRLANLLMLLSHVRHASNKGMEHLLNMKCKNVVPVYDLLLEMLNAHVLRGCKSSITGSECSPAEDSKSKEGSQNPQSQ

outcome, inactive:
CCCCC(CC)CCC(CC(C)C)OS(=O)(=O)O (stereo unspecified), CCCCCCCOC(=O)CCC, C=CC(=O)NC(C)(C)CS(=O)(=O)O, CC(C)c1ccc2cc(C(C)C)ccc2c1, c1c[nH]cn1, CO[Si](OC)(OC)c1ccccc1, CC(C)=CCC[C@H](C)CCO, CNC(=S)NN, CC1=NN(c2cc(S(=O)(=O)O)ccc2Cl)C(=O)C1N=Nc1ccccc1 (stereo unspecified), CCCc1ccc(OC)cc1, CC(C)(C)c1ccc(N)cc1, Cc1cc(C)c(C(=O)O)c(C)c1, CC1=CC[C@H]2C[C@@H]1C2(C)C, CC(C)(C)c1ccc(-c2ccc(C(C)(C)C)cc2)cc1, C=C1C2CCC(C2)C1(C)C (stereo unspecified), O=C(c1ccccc1)C1CCC1, O=C(C=Cc1ccccc1)OCc1ccccc1, CC=C1CC2C=CC1C2 (stereo unspecified), Cn1c([N+](=O)[O-])cnc1COC(N)=O, O=C1CCCC1

AC50, active:
CC(C)(C)c1ccc(OC(=O)c2ccccc2O)cc1 58.9 µM, CCOC(=O)Cc1cccc2ccccc12 61.7 µM, Cc1ccc(C(C)c2ccc(C)c(C)c2)cc1C 58 µM
